Assay [1] in a line: Quantitative High-Throughput drug screen in 47 multiple myeloma cell lines against the NCATS MIPE library collection: Karpas620_DSMZ cell viability assay (AID 1918959). Further: nearly all actives have a fitted effect of over 30% in size. Summed up: (§1)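 Primary qHTS used for cherry-picking: cells at 500/well, library compounds for 48 h (37C, 5% CO2), luminescent ATP assay.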
Assay [2] in a line: Quantitative High-Throughput drug screen in 47 multiple myeloma cell lines against the NCATS MIPE library collection: KMM1_JCRB cell viability assay (AID 1918960). Further: nearly all actives have a fitted effect of over 30% in size. The method, boiled down: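 ATP readout (CellTiter-Glo), 48 h drug incubation, 37 °C/5% CO2, 500 cells per well; normalisation to DMSO (100%) and media-only (0%) controls.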
Assay [3] in a line: Quantitative High-Throughput drug screen in 47 multiple myeloma cell lines against the NCATS MIPE library collection: JIM3_ECACC cell viability assay (AID 1918963; further: nearly all actives have a fitted effect of over 35% in size). Summed up:
as §1

Assay [4] in a line: Quantitative High-Throughput drug screen in 47 multiple myeloma cell lines against the NCATS MIPE library collection: JJN3_DSMZ cell viability assay (AID 1918966; further: nearly all actives have a fitted effect of over 50% in size). The method, boiled down:
(§2)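 Luminescent ATP measurement with CellTiter-Glo gives viability, scaled between DMSO-only wells (100%) and media-only wells (0%). Cells, 500 per well, faced library compounds for 48 hours at 37C.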

Assay [5] in a line: Quantitative High-Throughput drug screen in 47 multiple myeloma cell lines against the NCATS MIPE library collection: H1112_PLB cell viability assay (AID 1918967; further: nearly all actives have a fitted effect of over 30% in size). The method, boiled down: as §2
Assay [6] can be described thus: Quantitative High-Throughput drug screen in 47 multiple myeloma cell lines against the NCATS MIPE library collection: Karpas25_ECACC cell viability assay (AID 1918968; further: nearly all actives have a fitted effect of over 35% in size). Summed up:
as §2

Assay [7] can be described thus: Quantitative High-Throughput drug screen in 47 multiple myeloma cell lines against the NCATS MIPE library collection: INA6_PLB cell viability assay (AID 1918965; further: nearly all actives have a fitted effect of over 55% in size). The method, boiled down: (§3)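 We plated 500 myeloma cells per well, pinned in MIPE 4.0 compounds, and incubated for 48 hours at 37C. ATP was then quantified with CellTiter-Glo, with DMSO and media-only wells defining 100% and 0%.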

The nature of assay [8]: Quantitative High-Throughput drug screen in 47 multiple myeloma cell lines against the NCATS MIPE library collection: JIM1_ECACC cell viability assay (AID 1918964). Summed up:
as §2

Assay [9] can be described thus: Quantitative High-Throughput drug screen in 47 multiple myeloma cell lines against the NCATS MIPE library collection: Karpas417_ECACC cell viability assay (AID 1918961). Conditions: Karpas417 myeloma viability, CellTiter-Glo ATP luminescence, 48 h; viability (% of DMSO): at 45.8 µM (top of the series). Summed up: as §3
A short description of assay [10]: Quantitative High-Throughput drug screen in 47 multiple myeloma cell lines against the NCATS MIPE library collection: KHM11_PLB cell viability assay (AID 1918962). Further: nearly all actives have a fitted effect of over 35% in size. Summed up:
as §1

Records with an inconclusive call do not appear. Activity calls are given as the source filed them. The call rests on the fitted dose curve; in most records, active means well fitted curve in the direction sought with a large enough effect; inconclusive means small, poorly fitted or top-dose-only effect, or another doubt; inactive means no such curve, though single readings can be large; an effect the other way counts as inactive or inconclusive.
Potency means the concentration at half of the fitted maximal effect.

Regarding `CNC[C@H](O)c1ccc(O)c(O)c1`, the Potency result in assay [1], in [2] and in assay [5] was “inactive” in each case. The Potency in assay [3] is 38.2 µM (active); in assay [4] it was 13.6 µM (active); in assay [6], 5.4 µM (active).
Regarding `Cc1nc(Nc2ncc(C(=O)Nc3c(C)cccc3Cl)s2)cc(N2CCN(CCO)CC2)n1`, the Potency in assay [1] was 16.6 µM (active); in assay [2], 1.05 µM (active); in assay [7], 0.0833 µM (active); in assay [4], 3.32 µM (active); in assay [6] it was 0.332 µM (active).
Regarding `CN(C)CCCC1(c2ccc(F)cc2)OCc2cc(C#N)ccc21` (stereo not given), the Potency result in assay [1], in [2], in assay [3] and in assay [6] was “inactive” each time. The Potency in [5] is 8.33 µM (active).
Regarding `S=c1nc[nH]c2nc[nH]c12`, in [1], the Potency entry is “inactive”. For the same compound, the Potency is 4.69 µM (active) in assay [2], 16.6 µM (active) in assay [3], 1.87 µM (active) in assay [7] and 16.6 µM (active) in [6].
For the compound `CCCCCCCCCCCCCCCCCCCCCCO`, the Potency entry in [1], in assay [2], in assay [3], in assay [7], in [4] and in assay [5] was “inactive” in each case. In [6], the Potency entry is “inactive”.
Consider `O=C(O)CCNC(=O)c1ccc(N=Nc2ccc(O)c(C(=O)O)c2)cc1`, for which the Potency result in assay [1], in assay [2], in assay [3], in assay [7] and in assay [5] was “inactive” each time. The Potency in assay [6] is 0.0037 µM (active).
For the compound `O=C(OC1C[C@H]2CC[C@@H](C1)[N+]21CCCC1)C(O)(c1ccccc1)c1ccccc1` (stereo not given in full), the Potency entry in [1], in [2], in assay [3], in assay [8], in assay [5] and in assay [6] was “inactive” each time.
In the case of `O=C1c2ccccc2-c2n[nH]c3cccc1c23`, the Potency result in assay [1], in assay [3] and in assay [5] was “inactive” each time. Also, the Potency in [7] was 20.9 µM (active).
As for `O=c1ccc2ccc(O)c(O)c2o1`, the Potency in [1] is 23.5 µM (active); in [4], 16.6 µM (active); in assay [6], 3.32 µM (active).
As for `COc1cc(OC)c(C(=O)CCCN2CCCC2)c(OC)c1`, the Potency result in assay [1], in assay [9], in assay [3], in [5] and in assay [6] was “inactive” in each case. Further, in assay [4], the Potency was 0.059 µM (active).
For `O=c1cc(N2CCOCC2)oc2c(-c3ccccc3)cccc12`, the Potency entry in assay [1] and in [2] was “inactive” throughout. Further, the values for the Potency in assay [4] and in assay [6] were 16.6 µM (active) and 7.43 µM (active), respectively.
Consider `COc1cc2c(N3CCN(C(=O)Nc4ccc(OC(C)C)cc4)CC3)ncnc2cc1OCCCN1CCCCC1`, for which the Potency result in assay [1] and in assay [2] was “inactive” throughout. For the same compound, the Potency in assay [7] is 3.72 µM (active); in [6], 9.35 µM (active).
On to `COC(=O)C1=C(C)NC(C)=C(C(=O)OCCCN2CCC(c3ccccc3)(c3ccccc3)CC2)C1c1cccc([N+](=O)[O-])c1` (stereo not given), for which the Potency result in assay [1], in assay [10], in assay [3] and in assay [5] was “inactive” in each case.
Take `CN(C)[C@@H](CCOc1cccc2ccccc12)c1ccccc1`: the Potency result in assay [1] and in assay [8] was “inactive” each time. Moreover, the Potency in assay [7] and in assay [5] was 18.7 µM (active) each time.
As for `COc1cc(Nc2c(C#N)cnc3cc(OCCCN4CCN(C)CC4)c(OC)cc23)c(Cl)cc1Cl`, the Potency in assay [1] was 11.8 µM (active); in [3] it was 18.7 µM (active); in assay [7], 0.418 µM (active); in [4], 18.7 µM (active); in assay [5], 9.35 µM (active); in assay [6] it was 1.05 µM (active).
As to `CCCCN(CCCC)CCC(O)c1cc2c(Cl)cc(Cl)cc2c2cc(C(F)(F)F)ccc12` (stereo not given), the Potency result in assay [1] is “inactive”. For the same compound, the values for the Potency in assay [7] and in assay [6] were 18.7 µM (active) and 14.8 µM (active), respectively.
As to `C[C@]12CCC(=O)C=C1CC[C@@H]1[C@H]2[C@@H](O)C[C@@]2(C)[C@H]1CC[C@]2(O)C(=O)CO`, the Potency entry in assay [1], in [3] and in [8] was “inactive” in each case. Besides, in [6], the Potency was 5.9 µM (active).
For the compound `CCc1nc(N)nc(N)c1-c1ccc(Cl)cc1`, the Potency result in assay [1], in assay [10] and in assay [8] was “inactive” throughout. Besides, the Potency in assay [3] was 2.35 µM (active); in assay [7], 10.5 µM (active).
As for `CC1(C)C(=O)N(CCN2CCC(C(=O)c3ccc(F)cc3)CC2)c2ccccc21`, the Potency in [1] was 3.72 µM (active); in [2], 8.33 µM (active); in assay [7], 1.66 µM (active); in assay [6] it was 13.2 µM (active).
On to `CNC[C@@H](O)[C@@H](O)[C@H](O)[C@H](O)CO`, for which the Potency entry in assay [1], in assay [3] and in [8] was “inactive” throughout. Also, the Potency in assay [6] is 20.9 µM (active).
With `Cc1cc2cc3c(C)cc(=O)oc3c(C)c2o1`, the Potency in assay [1] is 23.5 µM (active); in assay [4], 5.26 µM (active); in assay [6] it was 20.9 µM (active).
Take `Cc1cccc(-c2[nH]ncc2-c2ccc3ncccc3n2)n1`: the Potency entry in assay [1], in assay [3] and in [5] was “inactive” each time.
Take `O=C(CCc1ccc(O)cc1)c1c(O)cc(O)cc1O`: the Potency in assay [1] is 1.32 µM (active); in assay [9], 0.132 µM (active); in assay [10] it was 59 nM (active); in [7], 0.418 µM (active); in assay [5] it was 0.148 µM (active); in assay [6], 0.187 µM (active).
On to `Nc1ncn([C@H]2C[C@H](O)[C@@H](CO)O2)c(=O)n1`, for which the Potency was 0.132 µM (active) in assay [1], 0.296 µM (active) in assay [2], 0.0235 µM (active) in assay [7] and 4.69 µM (active) in assay [6].
Consider `Nc1nc(OCc2ccccc2)c2[nH]cnc2n1`, for which the Potency result in assay [1] and in [5] was “inactive” throughout. Besides, the Potency was 16.6 µM (active) in [9], 13.2 µM (active) in assay [3], 18.7 µM (active) in [7] and 16.6 µM (active) in assay [6].
Turning to `NCCCCNCCCN`, the Potency was 18.7 µM (active) in assay [1]; 18.7 µM (active) in [3]; 11.8 µM (active) in [7]; 2.96 µM (active) in assay [4]; 18.7 µM (active) in assay [6].
On to `C[C@H](Cc1ccc(O)c(O)c1)[C@@H](C)Cc1ccc(O)c(O)c1`, for which the Potency is 5.26 µM (active) in assay [1], 9.35 µM (active) in [7], 14.8 µM (active) in assay [4] and 14.8 µM (active) in [6]. Moreover, the Potency entry in [8] is “inactive”.
Regarding `CCN(CC)CCOc1ccc(Cc2ccccc2)cc1`, the Potency in [1] and in assay [6] was 14.8 µM (active) each time. Besides, the Potency entry in assay [3] and in assay [5] was “inactive” throughout.
Consider `Cc1cc(=O)c2c(O)c3c(O)cc(=O)c4c3c3c(cc(O)c1c23)C(C)(C)C=4O`, for which the Potency in assay [1] was 14.8 µM (active); in assay [10], 372 nM (active); in [3], 0.235 µM (active); in assay [8] it was 5.9 µM (active); in assay [7] it was 0.418 µM (active); in assay [5], 0.59 µM (active). In [6], the Potency is 0.264 µM (active).
On to `CC1Cc2ccccc2N1NC(=O)c1ccc(Cl)c(S(N)(=O)=O)c1` (stereo not given), for which the Potency result in assay [1], in [3], in assay [7], in [5] and in assay [6] was “inactive” throughout.
`N[C@@H](Cc1cc(I)c(Oc2cc(I)c(O)c(I)c2)c(I)c1)C(=O)O`: the Potency result in assay [2], in assay [9], in [3], in assay [4], in [5] and in [6] was “inactive” throughout. The Potency in [8] was 0.0053 µM (active).
